Measured values: article PMC5540273 (PLoS ONE, 2017)

Assays:
Conditions in all cases: concentration: 1 μM, replicates: in singlicate; n = 1
[1] = system: T1, NIM1
T1 construct: gene MGC42105

[2] = system: NLK
[3] = system: T2, OSR1
T2 construct: gene OXSR1

[4] = system: PAK1
[5] = system: PAK2
[6] = system: PAK3
[7] = system: PAK4
[8] = system: PAK6
[9] = system: PAK7
[10] = system: T3, PCTK1
T3 construct: gene CDK16
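Note: KINOMEscan kinase panel screen.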

SMILES | %Inh [1] [%] | %Inh [2] [%] | %Inh [3] [%] | %Inh [4] [%] | %Inh [5] [%] | %Inh [6] [%] | %Inh [7] [%] | %Inh [8] [%] | %Inh [9] [%] | %Inh [10] [%]
Cn1cc(-c2[nH]c3cc(NC(=O)[C@H](N)C4CCCCC4)cc4c3c2C=NNC4=O)cn1 | 96.8 | 0 | 17 | 27 | 25 | 83 | 99.5 | 99.2 | 97.9 | 8
COc1cccc(C(=O)Nc2cccc(Oc3ccc4nc(NC(=O)C5CC5)cn4n3)c2)c1 | 0 | 0 | 0 | 17 | 26 | 23 | 18 | 15 | 0 | 0
C[C@@H]1CC[C@@H](C(=O)Nc2ccccc2)CN1c1cc(-c2ccc3c(N)n[nH]c3c2)nc(N)n1 [GSK2286062] | 23 | 11 | 10 | 20 | 6 | 0 | 0 | 0 | 6 | 0
CC(=O)N1CCN(c2ccc(Nc3nccc(-c4sc(C(C)C)nc4-c4cccc(NS(=O)(=O)c5cccc(Cl)c5)c4)n3)cn2)CC1 [GSK1660437] | 0 | 91.8 | 5 | 72 | 90.1 | 57 | 0 | 0 | 0 | 98.6
COc1cccc(-c2ccc3c(NC(=O)C4CC4)n[nH]c3n2)c1 [SB-710903] | 46 | 49 | 13 | 0 | 0 | 1 | 0 | 0 | 8 | 10
O=C(NC1CCN(c2ccnc(Nc3ccc(F)cc3)n2)C1)c1cc2ccccc2s1 (centres unmarked) [GSK1379716] | 34 | 31 | 11 | 18 | 16 | 19 | 0 | 0 | 4 | 0
CN(C)Cc1ccc(-c2ccc3c(Nc4ccc(Oc5ccccn5)cc4)ccnc3c2)o1 [GW567148] | 23 | 0 | 15 | 0 | 0 | 22 | 0 | 0 | 0 | 3
CN1CCN(CCCNc2nccc(-c3c(-c4ccc(F)cc4)nn4cc(C(F)(F)F)ccc34)n2)CC1 [GW621581] | 0 | 55 | 6 | 8 | 7 | 30 | 0 | 0 | 0 | 0
Cn1cc(-c2ccc3c(c2)CCN3C(=O)Cc2cccc(Cl)c2)c2c(N)ncnc21 [GSK2606590] | 0 | 0 | 16 | 17 | 22 | 46 | 0 | 0 | 9 | 0
O=C(Nc1ccccc1F)NC1CCN(c2ccnc(Nc3ccc(F)cc3)n2)CC1 [GSK1379800] | 32 | 12 | 0 | 1 | 0 | 0 | 0 | 0 | 0 | 0
O=C(Nc1cccc(Oc2ccc3nc(NC(=O)C4CC4)cn3n2)c1)c1ccccc1C(F)(F)F | 0 | 37 | 0 | 8 | 6 | 4 | 0 | 9 | 0 | 0
O=C(O)C(F)(F)F.O=C(O)C(F)(F)F.O=c1[nH]ccc2nc(N[C@@H]3CCCNC3)nc(Nc3ccc(S(=O)(=O)N4CCOCC4)cc3)c12 [GSK2177277] | 95.7 | 0 | 92.1 | 99.9 | 99.3 | 100 | 99.6 | 97.9 | 99.9 | 99.9
Cc1ccc(F)c(C(=O)Nc2cccc(-c3nn4ccccc4c3-c3ccnc(Nc4cccc(F)c4)n3)c2)c1F [GSK361061] | 0 | 77 | 100 | 4 | 21 | 42 | 3 | 0 | 14 | 0
COc1cc(Nc2nccc(N3CCC(NC(=O)c4cc5ccccc5s4)C3)n2)cc(OC)c1OC (centres unmarked) [GSK1379760] | 6 | 0 | 2 | 4 | 2 | 9 | 0 | 0 | 0 | 0
Cn1cc(-c2ccc3c(c2)CCN3C(=O)Cc2cccc(F)c2)c2c(N)ncnc21 [GSK2603358] | 24 | 0 | 37 | 0 | 0 | 31 | 0 | 0 | 0 | 4
FC(F)(F)c1ccc(/C=C/c2cncnc2Nc2ccc3[nH]c(Cc4ccccc4)nc3c2)cc1 [GW709199] | 0 | 9 | 0 | 4 | 16 | 0 | 0 | 0 | 0 | 0

SMILES | %Inh [1] [%] | %Inh [2] [%] | %Inh [3] [%] | %Inh [4] [%] | %Inh [5] [%] | %Inh [6] [%] | %Inh [7] [%] | %Inh [8] [%] | %Inh [9] [%] | %Inh [10] [%]
COc1cccc(NC(=O)NC2CCN(c3ccnc(Nc4cc(OC)c(OC)c(OC)c4)n3)C2)c1 (centres unmarked) [GSK1379763] | 15 | 63 | 0 | 0 | 0 | 0 | 0 | 16 | 0 | 6
COc1cccc(C2=C(Nc3ccc(Cl)c(C(=O)O)c3)C(=O)NC2=O)c1 [SB-390769] | 100 | 22 | 100 | 30 | 28 | 0 | 0 | 6 | 1 | 0
Cl.NC(=O)c1cccc(Nc2nccc(Nc3ccc(Oc4c(Cl)cccc4Cl)c(Cl)c3)n2)c1 [GW659009] | 7 | 0 | 15 | 34 | 8 | 72 | 0 | 0 | 0 | 0
Cc1ccc(C(=O)N2CC[C@@H](O)C2)cc1-n1c(C)cc(OCc2ccc(F)cc2F)c(Br)c1=O | 0 | 4 | 0 | 0 | 0 | 0 | 0 | 0 | 0 | 0
Nc1n[nH]c2cnc(-c3ccccc3)cc12 [SB-642124] | 29 | 31 | 12 | 21 | 15 | 34 | 0 | 0 | 6 | 11
CSc1cccc2c(-c3ccncn3)c(-c3ccc(F)cc3)nn12 [GW514786] | 19 | 70 | 8 | 11 | 25 | 19 | 0 | 3 | 0 | 2
CCCCc1nn2ncccc2c1-c1ccnc(Nc2ccc(N3CCN(C)CC3)cc2)n1 [GW684941] | 47 | 54 | 12 | 23 | 0 | 0 | 0 | 48 | 1 | 26
Nc1ncc(-c2cccnc2)c2scc(-c3ccc4c(c3)CCN4C(=O)Cc3ccccc3)c12 [GSK683281] | 11 | 47 | 19 | 18 | 19 | 62 | 18 | 0 | 7 | 1
Cl.Cl.NCC(NC(=O)c1cc(-c2ccccc2)c(-c2ccnc3[nH]ccc23)s1)c1ccccc1 (centres unmarked) [GSK1321561] | 50 | 55 | 15 | 4 | 0 | 30 | 0 | 12 | 44 | 7
Oc1cc(Nc2ccnc3cc(I)ccc23)ccc1F [GW552771] | 17 | 58 | 8 | 0 | 0 | 17 | 0 | 0 | 0 | 3
COc1cc(Nc2nccc(-c3c(-c4cccc(NC(=O)c5c(F)cccc5F)c4)nn4ncccc34)n2)cc(OC)c1OC [GSK327238] | 0 | 82 | 19 | 70 | 9 | 36 | 0 | 11 | 41 | 11
C[C@@H](Oc1cc(-n2cnc3cc(-c4ccnc(NCCS(C)(=O)=O)c4)ccc32)sc1C(N)=O)c1ccccc1Cl [GSK907232] | 69 | 14 | 20 | 6 | 32 | 26 | 0 | 0 | 0 | 7
O=C(Nc1n[nH]c2nc(-c3ccc(O)cc3)ccc12)C1CC1 [SB-710363] | 0 | 92.1 | 0 | 0 | 72 | 0 | 0 | 0 | 11 | 61
Cc1cccc(Nc2nc(N[C@H]3CCNC3)ncc2C(N)=O)c1.Cl [GSK2197149] | 11 | 0 | 18 | 38 | 70 | 66 | 95.8 | 78 | 98 | 14
CN(c1ccc(NC(=O)Nc2cc(C(F)(F)F)ccc2F)cc1)c1ccnc(Nc2ccc(S(N)(=O)=O)cc2)n1 [GW809893] | 0 | 78 | 6 | 2 | 11 | 23 | 2 | 10 | 0 | 69
COc1cc2c(cc1OCCN1CCNCC1)ncc1c3ccc(C#N)cc3[nH]c21 | 66 | 0 | 20 | 0 | 4 | 0 | 0 | 8 | 0 | 16
